This is one part of a sample in which hits are shown more often than they occur.
JMJD2E inh – inhibitors of human JMJD2E histone demethylase; JMJD2E catalytic domain, FDH-coupled NADH fluorescence (FDH is formaldehyde dehydrogenase); Potency, µM (top dose mostly 57.1 µM), without a hit: at the highest dose activity change, negative = inhibition, actives largely listed as inhibitors; 230,000 tested, 1.6% active; AID 2147; active = well fitted inhibition curve with a large enough effect, not every such curve was filed as active; inconclusive = small, poorly fitted or top-dose-only effect, or another doubt; inactive = no such curve, though single readings can be large or run the other way;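 also: 0% = wells with enzyme and -100% = buffer wells without enzyme; nearly all actives have a fitted effect of over 50% in size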
Target sequence (B2RXH2 1-337 limits assumed): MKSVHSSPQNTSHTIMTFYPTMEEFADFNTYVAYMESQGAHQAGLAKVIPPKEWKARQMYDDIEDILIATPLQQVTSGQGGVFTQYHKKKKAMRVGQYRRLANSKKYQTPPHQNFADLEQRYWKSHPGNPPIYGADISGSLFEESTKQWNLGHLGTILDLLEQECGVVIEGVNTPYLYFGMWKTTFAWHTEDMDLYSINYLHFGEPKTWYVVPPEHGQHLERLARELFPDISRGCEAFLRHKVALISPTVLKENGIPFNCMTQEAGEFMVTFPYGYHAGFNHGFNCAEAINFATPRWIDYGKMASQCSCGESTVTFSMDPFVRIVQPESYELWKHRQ
RECQ1 helicase – inhibitors of human RECQ1 DNA helicase | RECQ1 DNA unwinding, red fluorescence kinetic read | P46063 | 240,000 tested, 0.54% active | Potency, µM (titrated, usually from 57.3 µM), without a hit: top-dose activity, negative = inhibition, usual class: inhibitors;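 also: plate controls were vehicle for no effect and no enzyme for full effect; nearly all actives have a fitted effect of over 30% in size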
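RECQ1T1 50 nM; forked duplex (20 bp + 30-nt ss tails) 200 nM, ATP 2 mM final; pH 8.0, 2 mM MgCl2, 2.5 ug/ml poly(dI-dC); 15 min compound preincubation; discontinuous kinetic read over 2 h at RT.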
KAT2A inh – blocks human GCN5L2 histone acetyltransferase. 390,000 tested, 0.21% active. AID 504327. Q92830. Potency, µM (titrated, usually from 58.9 µM), for inactives: top-dose activity change, negative = inhibition, usual class: inhibitors. GCN5L2 HAT assay, ThioGlo1 CoA-SH fluorescence
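Preincubate 20nM GCN5L2 with compound 15 min, RT → add 50uM ThioGlo1 + 75uM H3(1-25) + 70uM acetyl-CoA → read fluorescence 0 and 20 min. Primary qHTS; fluorescent artifacts likely.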
APE1 inh – APE1 (human) endonuclease inhibition | recombinant APE1, TAMRA/BHQ-2 abasic DNA cleavage fluorescence | P27695 | 350,000 tested, 0.35% active | Potency, µM (top dose mostly 65.8 µM), for the others: top-dose activity change, negative = inhibition, usual class: inhibitors;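 also: plate controls were vehicle for no effect and reference inhibitor for full effect; nearly all actives have a fitted effect of over 55% in size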
Target sequence (P27695 whole entry, looked up): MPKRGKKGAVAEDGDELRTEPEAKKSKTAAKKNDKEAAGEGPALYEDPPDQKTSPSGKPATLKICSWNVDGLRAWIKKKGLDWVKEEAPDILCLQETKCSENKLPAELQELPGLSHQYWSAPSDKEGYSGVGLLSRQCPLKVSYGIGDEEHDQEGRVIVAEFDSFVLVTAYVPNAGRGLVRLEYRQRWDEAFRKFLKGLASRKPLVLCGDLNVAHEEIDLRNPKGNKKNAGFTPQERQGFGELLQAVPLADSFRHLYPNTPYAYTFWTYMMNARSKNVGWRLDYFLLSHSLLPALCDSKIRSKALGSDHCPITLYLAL
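Endonuclease cleavage of a quenched abasic-site DNA duplex (50 nM) by APE1 (0.75 nM) was tracked by TAMRA dequenching. Compounds were preincubated with enzyme 15 min at room temperature; data normalized to buffer-only and DMSO wells plus NSC13755 control.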
TDP1 block – inhibitors of human tyrosyl-DNA phosphodiesterase TDP1. 350,000 tested, 0.28% active. Q9NUW8. AID 485290. recombinant TDP1, AlphaScreen DNA substrate cleavage. Potency, µM (top dose mostly 130 µM), without a hit: at the highest dose activity change, negative = inhibition, actives largely listed as inhibitors; also: nearly all actives have a fitted effect of over 40% in size
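Steps: enzyme plus compound, 15 min RT; add biotin/phosphotyrosine-FITC oligonucleotide (15 nM final), react 5 min; add donor/acceptor beads (10 ug/ml final), 10 min; read AlphaScreen. Tdp1 at 1 nM final.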
BLM helicase inh – Bloom syndrome helicase (human) inhibition; P54132; recombinant BLM DNA unwinding, fluorescence dequenching; Potency, µM (doses to about 56.1 µM), without a hit: at the top dose activity change, negative = inhibition, usual class: inhibitors; 350,000 tested, 0.2% active;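 also: plate controls were vehicle for no effect and no enzyme for full effect; nearly all actives have a fitted effect of over 35% in size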
Active calls of the source: *; i = inactive; ? = inconclusive; . = not tested or not shown; ! = not confirmed by another sample; [ ] = dose if it differs, or a comment. Unless noted, calls follow the shape of the dose curve; as a rule, active = well fitted curve in the direction sought with a large enough effect; inconclusive = small, poorly fitted or top-dose-only effect, or another doubt; inactive = no such curve, though single readings can be large; an effect the other way counts as inactive or inconclusive. Unless noted, % is scaled to controls: 0 for no effect and ±100 for the full control effect; potency is read from the fitted curve at half-maximal effect.

SMILES	JMJD2E inh	RECQ1 helicase	KAT2A inh	APE1 inh	TDP1 block	BLM helicase inh
CCCCCOc1ccc(/C=c2\sc3nc(=O)c(-c4ccccc4)nn3c2=O)cc1OC	-2%	-16%	-3%	?	5%	0%
O=C(CN1C(=O)C2CCCN2c2ncc(Cl)cc21)NCc1ccc2c(c1)OCO2 (stereo unspecified)	14µM*	-18%	-10%	-1%	4%	2%
CCCOc1ccc(C2C(=O)N(C3CCCCCC3)CC(=O)N2CCC)cc1OC (stereo unspecified)	.	.	2%	.	8%	-1%
C=CCN1C=C2C(=O)C(C)(OC(=O)CCC(=O)OC)C(=O)C(Br)=C2C=C1c1ccc(OC)cc1 (stereo unspecified)	7.9µM*	0%[11.5 µM]	-2%	0%[12.4 µM]	1%[12.3 µM]	-19%[12.4 µM]
COC(=O)N/N=C/c1cc(C)n(-c2ccc(F)cc2)c1C	?	0%	-3%	-2%	4%	-7%
O=C1c2sc3nc4n(c(=O)c3c2CCC1Br)CCCCC4 (stereo unspecified)	18µM*	-12%	-10%	-4%	.	25µM*
O=C1C2C3C=CC(C3)C2C(=O)N1c1ncn[nH]1 (stereo unspecified)	-4%	-9%	-3%	?	16µM*	-4%
C=C(C)C(=O)Nc1cccc(C2=NOC3(C2)C[C@@H](C(N)=O)N(C(=O)C(=C)C)C3)c1 (stereo partly specified)	-18%	i	0%	-4%	.	-2%
CC1(OC(=O)CCc2ccccc2)C(=O)C=C2C=C(c3ccc(C#N)cc3)N(C(CO)CO)C=C2C1=O (stereo unspecified)	3.5µM*	3%[11.5 µM]	2%	-3%[12.4 µM]	3%[21 µM]	-4%[12.4 µM]
COc1cc(/C=C2\SC(=O)N(CC(=O)Nc3ccc(C)cc3)C2=O)cc(Cl)c1OCC(=O)O	.	.	?	5.3µM*	.	10µM*
CCOC(=O)Cc1csc(SCC(=O)Nc2nccs2)n1	.	.	1%	7%	0%[0.505 µM]	.
Cc1ccc(-c2nc3cnccn3c2Nc2ccc(C(C)C)cc2)o1	.	.	.	.	3%	.
N#Cc1ccc(NC(=O)Cn2c3[n+](c4ccc(C(F)(F)F)cc42)CCCCC3)cc1	25µM*	i	0%	24%	0%	-1%
CCc1ccc(/C=C2\CN(CC)Cc3c2nc2ccccc2c3C(=O)O)cc1	15%	-4%	2µM*	3%	6%	-26%
CC1(C)CC(=O)C(C(C2=C(O)CC(C)(C)CC2=O)c2ccc(Br)s2)C(=O)C1 (stereo unspecified)	20µM*	-3%	-7%	-1%	0%	-4%
Clc1ss/c(=N\c2ccccn2)c1Cl	-5%	-13%	-8%	-14%	8%	5%
Cc1ccccc1-c1nc(N2CCOCC2)c2ccccc2n1	.	-11%	?	8.9µM*	.	-13%
O=C(c1ccco1)N1CCC2(CC1)CN(c1cccc(-c3ccccc3)c1)C2	.	i	-19%	-2%	.	-8%
C#CCOCCOCCOCCNc1nc(N2CCOCC2)nc(N2CCN(C(=O)[C@H](Cc3cc4ccccc4[nH]3)n3cc([C@@H](N)CC(C)C)nn3)CC2)n1	-5%	-14%	3%	-5%	4%	-10%
COc1cc(/C=N/Nc2ccc(F)cc2F)cc(OC)c1O	7.9µM*	-2%	-5%	0%	8%	-6%
COc1cc(NC(=O)C(OC(=O)CNC(=O)c2ccccc2)c2ccccc2)cc(OC)c1 (stereo unspecified)	.	.	.	.	0%	.
CCOC(=O)C1OC1c1ccccc1 (stereo unspecified)	.	-11%	.	-3%	4%	.
C[n+]1c2cc(N)ccc2cc2ccc(N)cc21 (tested in a mixture with another compound)	.	.	.	25µM*	.	.
S=c1nc(-c2ccccc2Br)[nH][nH]1	14µM*	i	?	9%	6%	-11%
Cc1ccc(S(=O)(=O)c2ccc(C)cc2)cc1	-11%	-11%	-6%	5%	-4%	-8%
SMILES	JMJD2E inh	RECQ1 helicase	KAT2A inh	APE1 inh	TDP1 block	BLM helicase inh
CC(C)CCCCCCNC(=S)Nc1ccc(S(=O)(=O)N2CCOCC2)cc1	-5%	40µM*	-11%	?	6%	-4%
O=S(=O)(Nc1cccc2ccccc12)c1ccc2ccccc2c1	.	.	.	.	1%	.
CN(Cc1c(O)ccc2c1oc(=O)c1ccccc12)C1CCCCC1	25µM*	-9%	3%	0%	.	2%
CC[C@H](C)[C@H](N)C(=O)N[C@H](C(=O)N[C@@H](CO)C(=O)N[C@@H](C)C(=O)N[C@H](C(=O)N[C@H](C(=O)NCC(=O)N[C@H](C(=O)N[C@@H](CC(C)C)C(=O)O)[C@@H](C)CC)C(C)C)C(C)C)[C@@H](C)CC	.	-2%	-3%	0%	8%	-1%
CCOc1cc(/C=C2\SC(=S)N(NC(=O)c3cccnc3)C2=O)ccc1O	-4%	18µM*	-11%	?	-2%	-7%
[N-]=C=C1C(=S)NC(=O)[C@H]([n+]2ccccc2)[C@H]1c1ccc(Cl)cc1	?	32µM*	11µM*	?	-10%	3%
O=C(COc1ccc(S(=O)(=O)N2CCOCC2)cc1)N1CCOCC1	.	.	2%	-9%	0%	.
COc1ccc(NC(=O)CC2Sc3ncnn3C2=O)cc1 (stereo unspecified)	2µM*	3%	3%	1%	-11%	1%
Cc1ccc(C2(C)NC(=O)N(CC(=O)NCCC3=CCCCC3)C2=O)cc1 (stereo unspecified)	2%	i	-1%	26%	5%	-3%
COc1cc(/C=N/Nc2ccccc2[N+](=O)[O-])cc(OC)c1O	5%	-9%	-2%	-8%	-2%	-4%
CC(C)(C)c1ccc(C(=O)NC(=S)NCC2CCCO2)cc1 (stereo unspecified)	11%	-4%	1%	2%	5%	-7%
Cc1ccc(NS(=O)(=O)c2cccc(F)c2)cc1C	.	.	.	.	0%	.
CC(=O)c1ccc(Nc2c3ccccc3cc3occc23)cc1	.	0%	0%	-9%	15%	0%
Oc1c(I)cc(I)c2cccnc12	14µM*	-3%	-1%	15%	5%	-1%
CC(C)NC(=O)COc1ncnc2sccc12	-1%	-3%	32µM*	-1%	0%	-2%
CC1=C(/C=C/C(C)=C/C=C/C(C)=C/C(=O)Nc2ccc(O)cc2)C(C)(C)CCC1	20µM*!	-5%	-29%	-2%	15%[56.1 µM]	-19%
Nc1nnnn1CC(=O)N/N=C/c1cc([N+](=O)[O-])ccc1O	7.9µM*	-1%	-20%	-1%	9%	0%
CC(C)=NO[C@@H](C)c1cc(-c2c(C)cc(C)cc2C)no1	.	0%[11.5 µM]	.	-7%[12.4 µM]	3%[21 µM]	-1%[12.4 µM]
COc1cc2ccc(=O)oc2cc1O	?	?	32µM*!	58%	-1%	-1%
CCCC(=O)NC(c1ccccc1OC)c1ccc2cccnc2c1O (stereo unspecified)	32µM*	-9%	-10%	4%	7%	-7%

Screening data deposited in PubChem by National Center for Advancing Translational Sciences (NCATS).
